Activity calls are given as the source filed them. Calls come from the whole dose curve; as a rule, active = well fitted curve in the direction sought with a large enough effect; inconclusive = small, poorly fitted or top-dose-only effect, or another doubt; inactive = no such curve, though single readings can be large or run the other way.
test: qHTS for ATAD5 Agonist screened against the NCATS CANVASS Library (AID 1347367); conditions: HEK293T ATAD5-luciferase reporter, luminescence, 16 h; series mostly up to 46.1 µM; activation: at the top concentration;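 note: luciferase reporter driven by ATAD5 which rises upon DNA damage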; for activation: 0% is about no effect
Description: Natural products and their derivatives continue to be wellsprings of nascent therapeutic potential. However, many laboratories have limited resources for biological evaluation, leaving their previously isolated or synthesized compounds largely or completely untested. To address this issue, the Canvass library of natural products was assembled (https://tripod.nih.gov/canvass), in collaboration with academic and industry researchers, for quantitative high-throughput screening (qHTS) across a diverse set of cell-based and biochemical assays. The pure (>85% purity by liquid chromatography/mass spectrometry [LC/MS]) Canvass library of 346 natural products were submitted by 45 academic laboratories and companies around the world. We collected pure natural products to circumvent deconvolution and structure elucidation due to time and resource limitations. The library was formatted into 1536-well plates and evaluated in 50 qHTS (in an 11-pnt concentration series) bioassays with broad scope of disease-relevant mechanisms. The resulting data set from 50 different assays was then systematically analyzed to identify overall trends and specific natural products with interesting biological activities. Reported herein are the results of each individual qHTS and their corresponding assay protocol. Human ATAD5 is a biomarker for identifying gentoxic compounds because ATAD5 protein levels increase post-transcriptionally in response to DNA damage. A cell-based assay is used to detect DNA damage inducers and genotoxic compounds as well. The assay is based upon a luciferase reporter gene under control of ATAD5 that has been stably integrated into HEK 293T cells. Luminescence intensity is proportional to ATAD5 expression. National Center for Advancing Translational Sciences (NCATS), Rockville, MD National Institute of Health (NIH), Bethesda, Maryland
ATAD5 Agonist assay protocol: 1. In a 1536 well, tissue culture treated white solid bottom plates (Greiner Bio-One North America), 5 uL of HEK293T-ATAD5 cell solution (2000 cells / well) was dispensed using the Multidrop Combi dispenser (Thermo Fisher Scientific). 2. The assay plates were incubated for 5hr at 37C, 5% CO2 to allow the cells to acclimate and attach. 3. Controls and compounds were pin transferred (~23 nL volume) to the assay plates via Wako Pin-tool (Wako Automation, Richmond VA) equipped with a 1536 pin head. The compounds were transferred to columns 5-48 resulting in a final concentration ranging from 0.6nM to 92uM. Methyl methanesulfonate (MMS) was used as a control in various concentrations (columns 1: dose response, column2: 0.7mM, and column3: 0.6mM). DMSO (0.46% final concentration was used as a negative control. 4. The assay plates were further incubated in the dark at 37C, 5% CO2 for 16hr. 5. To measure cell viability, 1uL of CellTiter-Fluor (Promega) reagent was then added to the assay plates (column 1-48, rows 1-32). The assay plates were incubated in the dark for 1hr at 37C, 5% CO2. 6. A first readout of fluorescence signal was acquired via the ViewLux (PerkinElmer) plate reader using filter sets for AFC (380-400nmEx/505Em) and 1 second exposure setting. 7. To measure ATAD5 activation, 4uL of Amplite (AAT Bioquest) reagent was then added to the assay plates (column 1-48, rows 1-32). The assay plates were further incubated in the dark at room temperature for 30min. 8. A second readout of luminescence signal was acquired via the ViewLux plate reader using a clear emission filter, 10 second exposure setting. Fox JT1, et al. High-throughput genotoxicity assay identifies antioxidants as inducers of DNA damage response and cell death. Proc Natl Acad Sci U S A. 2012 Apr 3;109(14):5423-8.
Potency is the fitted concentration of half-maximal effect.

Row | SMILES | activation | Potency
1 | CCCCC[C@@H]1OC(=O)[C@@H](C)N(C)C(=O)[C@H](CCCCC)OC(=O)C(C)N(C)C(=O)[C@H](CCCCC)OC(=O)[C@@H](C)N(C)C(=O)[C@H](CCCCC)OC(=O)C(C)N(C)C1=O (stereo not given in full) | -1.13% (inactive) | 
2 | COc1ccc2c(c1)[nH]c1c(C)nccc12 | -4.54% [at 91.4 µM] (inactive) | 
3 | CC[N@@+]1([O-])C[C@]2(C)CC[C@@H](O)[C@@]34C5C[C@H]6CC[C@@]5(C(C[C@H]23)C41)[C@H](O)[C@@]6(O)CO (stereo not given in full) | 1.94% (inactive) | 
4 | CCN1C[C@]2(C)CC[C@@H](O)[C@]34C1[C@H](C[C@H]23)C12CCC(CC14)[C@](O)(CO)[C@H]2O (stereo not given in full) | -0.682% (inactive) | 
5 | CC(=O)N[C@H]1CCN2CCC[C@H]12 | -0.712% [at 103 µM] (inactive) | 
6 | COC(=O)C1=C2Nc3ccccc3[C@@]23CCN2CC(C(C)=O)C1C[C@H]23 (stereo not given in full) | -0.962% (inactive) | 
7 | NCCc1ccccc1 | -0.9% (inactive) | 
8 | C[C@]12CC(O)C3[C@@H](CCC4C[C@@H](O)CC[C@@]43CO)[C@@]1(O)CCC2C1=CC(=O)OC1 (stereo not given in full) | -0.657% (inactive) | 
9 | CCC[C@H]1CC[C@H]2[C@H](C)CCC[C@H]2N1 | 3.88% (inactive) | 
10 | CC1=CC2CC[C@@H]3[C@@H](C)C[C@H](C)[C@@H](C1)N23 (stereo not given in full) | 1.35% (inactive) | 
11 | CNCCc1ccc(O)cc1 | -1.56% (inactive) | 
12 | COc1ccc2c3c([nH]c2c1)C(C)=NCC3 | -4.56% (inactive) | 
13 | CNCCc1ccccc1 | -1% (inactive) | 
14 | O=C(c1ccccc1O)c1[nH]c(Cl)c(Cl)c1-n1c(C(=O)c2ccccc2O)cc(Cl)c1Cl | 2.01% (inactive) | 
15 | CN1C(=O)[C@]23CC4C(C)(C)[C@@]5(C[C@@]41CN2CC[C@@]3(C)O)C(=O)Nc1c5ccc2c1OC=CC(C)(C)O2 (stereo not given in full) | -1.28% (inactive) | 
16 | CCC(=O)CCCCC[C@@H]1NC(=O)[C@H]2CCCCN2C(=O)[C@H]([C@@H](C)CC)NC(=O)[C@H](Cc2cn(OC)c3ccccc23)NC1=O |  | 1.86 µM (active)
17 | CO[C@@H](/C=C/CC/C=C/C(=O)O)[C@@H](O)[C@H](C)/C=C(\C)[C@@H](O)[C@H](C)C(=O)CCCC1CC(=O)NC(=O)C1 | 4.4% (inactive) | 
18 | CCCC[C@@H]1CC[C@H]2CCCC(CCC)N12 (stereo not given in full) | -1% (inactive) | 
19 | C/C=C1/CN2CC[C@]34C(=Nc5ccccc53)[C@@H]2C[C@@H]1[C@H]4C(=O)OC | -0.258% [at 91.4 µM] (inactive) | 
20 | CN(C)Cc1c[nH]c2ccccc12 | -0.663% (inactive) | 
21 | CC=C1CN(C=O)[C@H]2C[C@@H]1[C@@H](C(=O)OC)[C@@]13CCOC21Nc1ccccc13 (stereo not given in full) | -1.78% (inactive) | 
22 | CC1=CC(=O)C2=C(C)C[C@H](O)[C@@H]3[C@H](OC(=O)[C@@H]3C)[C@@H]12 | 1.68% (inactive) | 
23 | CNCCc1c[nH]c2ccccc12 | -0.463% (inactive) | 
24 | C=C1[C@@H](C)[C@H]2[C@H](Cc3ccccc3)NC(=O)[C@]23OC(=O)/C=C/[C@H](O)CCC[C@@H](C)C/C=C/[C@H]3[C@@H]1O | 18.5% (inactive) | 
25 | CC[C@@H]1CN2CC[C@@]3(O)C(=Nc4cccc(OC)c43)[C@@H]2C[C@@H]1/C(=C\OC)C(=O)OC | -1.29% (inactive) | 
26 | CO[C@H](c1ccccc1)[C@H]1NC(=O)C(C)NC(=O)C(C[C@@H](C)CO)N(C)C(=O)[C@@H](C(O)c2cn(C(C)(C)C3CO3)c3ccccc23)NC(=O)C(C(C)C=C(C)C)NC(=O)C(CC(C)C)N(C)C(=O)C(C(C)C)NC1=O (stereo not given in full) | -0.862% [at 27.5 µM] (inactive) | 
27 | CO[C@@H](/C=C/CC/C=C/C(=O)O)[C@@H](O)[C@H](C)[C@@H](O)/C(C)=C/[C@H](C)C(=O)CCCC1CC(=O)NC(=O)C1 | -1.48% (inactive) | 
28 | c1ccc2c3c([nH]c2c1)CNCC3 | -0.536% (inactive) | 
29 | COc1ccc(C23Oc4cc(OC)cc(OC)c4[C@](O)([C@H](c4ccccc4)C2C(=O)NCCCCNC(=O)c2ccccc2)[C@@H]3O)cc1 (stereo not given in full) | 2.27% (inactive) | 
30 | CCN1C[C@]2(C)CC[C@H](O)[C@]34C1C(C[C@H]23)[C@@]12CC[C@H](CC14)[C@](O)(COC(=O)c1ccc(OC)c(OC)c1)[C@H]2O (stereo not given in full) | 1.91% (inactive) | 
